The record followed here is PubChem BioAssay (Tox21).

Several values for one entry are separate records, joined by “and”; a condition that tells them apart may be missing. Equal values may be shown once. Records with an inconclusive call do not appear. Where a structure was tested more than once in an assay, its records may differ in their call. Activity calls are given as the source filed them. Unless noted, calls come from the whole dose curve.

A short description of assay [1]: qHTS assay to identify small molecule agonists of the vitamin D receptor (VDR) signaling pathway - cell viability counter screen (AID 743224; active = well fitted curve in the direction sought with a large enough effect in the repeat runs; an effect the other way counts as inactive or inconclusive; note: series mostly up to about 63 µM; nearly all actives have a fitted effect of over 50% in size). In outline: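 VDR-bla cell line, quantitative HTS format; 16 h compound incubation (37C, 5% CO2); ATP-based CellTiter-Glo luminescence measured in the reporter assay wells.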
Assay [2] is described as follows: qHTS assay to identify small molecule antagonists of the vitamin D receptor (VDR) signaling pathway - cell viability counter screen (AID 743225; active = well fitted curve in the direction sought with a large enough effect in the repeat runs; an effect the other way counts as inactive or inconclusive; note: nearly all actives have a fitted effect of over 50% in size). Put shortly:
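Cytotoxicity toward the VDR-bla HEK 293T line was scored by ATP-based CellTiter-Glo luminescence, read in the wells already used for the beta-lactamase readout after 16 h compound treatment under 3 nM 1-alpha,25-dihydroxyvitamin D3 stimulation.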

A short description of assay [3]: qHTS assay to identify small molecule agonists of the NFkB signaling pathway - cell viability counter screen (AID 1159515). Note: series mostly up to about 61 µM; nearly all actives have a fitted effect of over 55% in size. Put shortly: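 Viability in NFkB-bla ME-180 cells was measured by CellTiter-Glo luminescence, 30 min room temperature, in wells already treated 5 hr with compounds and read for reporter FRET.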
A short description of assay [4]: qHTS assay to identify small molecule agonists of the endoplasmic reticulum stress response signaling pathway (AID 1159516; active = well fitted activation curve with a large enough effect in the signal ratio in the repeat runs, not every such curve was filed as active; the % refers to the signal ratio; note: potency is the fitted concentration of half-maximal effect). In outline: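 ER stress element reporter (bla) in HeLa. 1,500 cells/well, overnight attachment; 5 hr compound; 2 hr RT substrate; dual-emission fluorescence.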
The nature of assay [5]: qHTS assay to identify small molecule agonists of the endoplasmic reticulum stress response signaling pathway - cell viability counter screen (AID 1159517).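 Note: HeLa cells carrying an ER stress response element beta-lactamase reporter; series mostly up to about 61 µM; nearly all actives have a fitted effect of over 50% in size.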 In outline: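 Cells, HeLa ESRE-bla; density, 1,500/well; dosing, 5 hr at 37 C, 5% CO2; readout, CellTiter-Glo luminescence after 30 min RT.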
Assay [6] in a line: qHTS assay to identify small molecule antagonists of the retinoid-related orphan receptor gamma (ROR-gamma) signaling pathway - cell viability counter screen (AID 1159520; active = well fitted curve in the direction sought with a large enough effect in the repeat runs; an effect the other way counts as inactive or inconclusive; note: nearly all actives have a fitted effect of over 50% in size). In outline:
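Cytotoxicity was read from cellular ATP (CellTiter-Glo luminescence) after 16 hr at 37 C with 1 uM doxycycline induction. The inducer was added 2 hr after compound transfer to Tet-on ROR gamma CHO cells.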

For assay [7], the target named is Nuclear receptor ROR-gamma (Homo sapiens) (UniProt P51449). Kind of assay: qHTS assay to identify small molecule antagonists of the retinoid-related orphan receptor gamma (ROR-gamma) signaling pathway (AID 1159521; active = well fitted curve in the direction sought with a large enough effect in the repeat runs; an effect the other way counts as inactive or inconclusive; note: nearly all actives have a fitted effect of over 50% in size; note: potency is the fitted concentration of half-maximal effect). In outline:
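Readout: ONE-Glo luciferase luminescence, 30 min at room temperature. System: Tet-on RORγ CHO, RORE-LUC. Sequence: compound 2 h, doxycycline 1 uM final, 16 h at 37 C.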

The nature of assay [8]: qHTS assay to identify small molecule agonists of the AP-1 signaling pathway - cell viability counter screen (AID 1159525). Note: nearly all actives have a fitted effect of over 55% in size. Put shortly: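 Luminescent ATP readout (Cell Titer Glo, 30 min RT), normalised to DMSO and tetra n-octyl ammonium bromide controls. Cells were ME-180 AP-1-bla in 0.5% dialyzed FBS Opti-MEM, with a 5 h, 37 °C compound exposure.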
Assay [9] can be described thus: qHTS assay to identify small molecule agonists of the AP-1 signaling pathway (AID 1159526).
In assay [10] the target is Retinoic acid receptor RXR-alpha (Homo sapiens) (UniProt P19793). The assay is described as follows: qHTS assay to identify small molecule agonists of the RXR signaling pathway (AID 1159527). Note: nearly all actives have a fitted effect of over 35% in size. Note: potency is the fitted concentration of half-maximal effect. In outline: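 Reporter activation is measured as beta-lactamase activity via FRET substrate cleavage (emission 460/530 nm) in HEK 293T cells expressing an RXR-alpha-driven bla construct, following 16 hr compound exposure at 37 C.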
Sequence of Retinoic acid receptor RXR-alpha (Homo sapiens) (P19793 whole entry, looked up): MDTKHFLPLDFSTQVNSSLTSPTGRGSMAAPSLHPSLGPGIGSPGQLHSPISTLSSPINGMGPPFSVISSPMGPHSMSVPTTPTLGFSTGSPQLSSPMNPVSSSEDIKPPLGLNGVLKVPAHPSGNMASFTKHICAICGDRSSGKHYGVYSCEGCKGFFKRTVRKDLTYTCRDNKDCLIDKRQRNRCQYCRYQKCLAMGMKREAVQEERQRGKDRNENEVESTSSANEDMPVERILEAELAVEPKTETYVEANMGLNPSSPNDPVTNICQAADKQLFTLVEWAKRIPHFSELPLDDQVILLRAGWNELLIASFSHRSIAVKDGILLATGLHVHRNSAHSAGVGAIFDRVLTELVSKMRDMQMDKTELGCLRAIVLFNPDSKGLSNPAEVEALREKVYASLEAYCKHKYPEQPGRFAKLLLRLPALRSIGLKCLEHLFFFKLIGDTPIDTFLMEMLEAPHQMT

On to `CC1(C)[C@@H](O[C@H]2O[C@H](C(=O)O)[C@@H](O)[C@H](O)[C@H]2O[C@@H]2O[C@H](C(=O)O)[C@@H](O)[C@H](O)[C@H]2O)CC[C@]2(C)[C@H]3C(=O)C=C4[C@@H]5C[C@@](C)(C(=O)O)CC[C@]5(C)CC[C@@]4(C)[C@]3(C)CC[C@@H]12`, for which the Potency result in assay [1], in [2], in assay [3], in assay [4], in [5] and in [6] was “inactive” each time. Moreover, the Potency result in assay [7], in [8] and in assay [10] was “inactive” in each case. Also, the call in assay [9] was inactive.

Regarding `N[C@@H](Cc1cc(I)c(Oc2ccc(O)c(I)c2)c(I)c1)C(=O)O`, the Potency entry in [1], in [2], in assay [3], in assay [4], in [5] and in assay [6] was “inactive” each time. Besides, the Potency entry in [7], in assay [8] and in assay [10] was “inactive” in each case. In assay [9], the call was inactive.

`Nc1cccc(N)n1`: the Potency entry in assay [1], in assay [2], in [3], in [4], in assay [5] and in assay [6] was “inactive” each time. The Potency entry in assay [7], in assay [8] and in [10] was “inactive” throughout. Further, in assay [9], the compound was called inactive.

As to `C=C1C[C@]23C[C@@]1(O)CC[C@H]2[C@@]12C=C[C@H](O)[C@@](C)(C(=O)O1)[C@H]2[C@@H]3C(=O)O`, the Potency result in assay [1], in [2], in assay [3], in [4], in assay [5] and in [6] was “inactive” throughout. Besides, the Potency entry in assay [7], in [8] and in assay [10] was “inactive” throughout. Besides, the outcome in assay [9] was inactive.

With `CCCOCC(C)O` (centres undefined), the Potency result in assay [1], in assay [2], in assay [3], in assay [4], in [5] and in [6] was “inactive” in each case. Besides, the Potency result in assay [7], in assay [8] and in assay [10] was “inactive” throughout. Also, in assay [9], the call was inactive.

For the compound `Clc1cccc(Cl)c1NC1=NCCN1`, the Potency entry in assay [1], in assay [2], in assay [3], in assay [4], in [5] and in assay [6] was “inactive” in each case. Also, the Potency result in assay [7], in assay [8] and in assay [10] was “inactive” each time. Moreover, the outcome in assay [9] was inactive.

For the compound `Nc1nc(N)c2nc(-c3ccccc3)c(N)nc2n1`, the Potency entry in assay [1], in assay [2], in assay [3], in [5], in assay [6] and in assay [7] was “inactive” throughout. Also, in assay [8], the Potency entry is “inactive”. Besides, the Potency in [4] was 49 µM (active) and 21.3 µM (active); in [10], 19 µM (active).

For `O=[N+]([O-])c1cc(C(F)(F)F)ccc1Cl`, the Potency result in assay [1], in [2], in assay [3], in assay [4], in [5] and in assay [6] was “inactive” each time. Besides, the Potency entry in [7], in assay [8] and in assay [10] was “inactive” in each case. For the same compound, the call in assay [9] was inactive.

For `CCCCCC(C)=O`, the Potency result in [1], in assay [2], in [3], in assay [4], in [5] and in assay [6] was “inactive” in each case. Besides, the Potency result in assay [7], in assay [8] and in [10] was “inactive” each time. In addition, the compound was classed as inactive in assay [9].

In the case of `O=c1c(O)c(-c2ccc(O)c(O)c2)oc2cc(O)cc(O)c12`, the Potency result in assay [1], in assay [2], in assay [3], in [4], in assay [5] and in assay [6] was “inactive” throughout. In addition, the Potency result in assay [8] and in [10] was “inactive” throughout. Moreover, the Potency entry in assay [7] was “inactive and 43.6 µM (active) and 54.5 µM (active)”. In addition, in assay [9], the call was inactive.
